GPR7 antagonist = human neuropeptides B/W receptor 1 antagonism. hit rate 1.1% among 290,000. GPR7-expressing cells, fluorescence antagonist assay. inhibition, % at 4.4 µM. P48145; in the data active = inhibition above about 16%, passing the limit was not always enough;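 note: cells stimulated with the agonist NPW; 0% = agonist with vehicle and 100% = vehicle without agonist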
Target sequence (P48145 whole entry, looked up): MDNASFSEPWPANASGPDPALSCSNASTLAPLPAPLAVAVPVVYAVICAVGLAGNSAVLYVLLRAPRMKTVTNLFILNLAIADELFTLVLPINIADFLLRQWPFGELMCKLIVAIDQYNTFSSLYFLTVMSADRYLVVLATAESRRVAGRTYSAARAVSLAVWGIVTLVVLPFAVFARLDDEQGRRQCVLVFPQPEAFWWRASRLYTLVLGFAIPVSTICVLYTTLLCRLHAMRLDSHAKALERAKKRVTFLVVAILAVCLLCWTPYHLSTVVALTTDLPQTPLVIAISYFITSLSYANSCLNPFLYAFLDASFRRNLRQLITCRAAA
TMEM16A inh = blocks the mouse calcium-activated chloride channel TMEM16A; Q8BHY3; HEK293 TMEM16A/YFP iodide influx fluorescence, ionomycin; normalized B-score (activity score, 25-100; higher = stronger inhibition) at 10 µM; hit rate 1.2% among 310,000;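 active = ratio plate-corrected score three or more library SD toward inhibition, starting fluorescence score within five deviations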;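 note: score derived from kinetic fluorescence span divided by baseline fluorescence per well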
CHT block = human CHT choline transport inhibition; AID 488975; hit rate 0.86% among 310,000; CHT-expressing cells, membrane potential dye, choline response; stronger effect = lower value; B-score at 10 µM; Q9GZV3;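 active = B-score over 3 SD under the library average, and starting fluorescence ratio not unusually high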;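 note: choline stimulus applied at its EC90 after an EC20 pre-addition; B-score computed on integrated fluorescence ratio after choline addition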
CHT PAM = allosteric activators of human choline transporter CHT. CHT-expressing cells, membrane potential dye, choline EC20; stronger effect = higher value; LV-AA mutant CHT in HEK293 cells. Q9GZV3. B-score at 10 µM. AID 488977. hit rate 0.49% among 310,000;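 active = initial fluorescence not abnormally high and integrated response B-score, plate-corrected, over 3 SD above library mean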
TMEM16A act = activates or potentiates the mouse TMEM16A chloride channel; hit rate 0.3% among 340,000; AID 623877; B-score at 10 µM; HEK293 TMEM16A/YFP-H148Q/I152L, iodide quench fluorescence; stronger effect = lower value;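 active = fluorescence-ratio B-score plate-corrected deviation score at least 3 library SD below zero, with starting fluorescence score within 5 deviations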;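 note: channel opened by trigger with iodide after compound preincubation; score built on the fluorescence ratio of max minus min over baseline; more negative score means more quench and so TMEM16A activation or potentiation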
Kir21 block = Kir2.1 (mouse) channel inhibition; P35561; HEK293-Kir2.1, FluxOR thallium flux fluorescence; stronger effect = lower value; B-score at 10 µM; hit rate 0.85% among 310,000; AID 1672;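 active = fluorescence ratio B-score at or below minus 3 SD of library scores, with starting-brightness B-score within 2 SD, cut at about -4.2 in these data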;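 note: channel flux triggered by added potassium and thallium sulfate stimulus; B-score of peak minus minimum fluorescence over baseline after thallium stimulus; more negative B-score means stronger Kir2.1 block with less thallium influx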
* = called active by the depositor; i = inactive; · = not tested or not shown. Rows were chosen to be rich in hits. Some 3.7% of all compounds tested hit in one or more screens of this group.

SMILES | GPR7 antagonist | TMEM16A inh | CHT block | CHT PAM | TMEM16A act | Kir21 block
CN(C)S(=O)(=O)c1cccc(NC(=O)COC(=O)c2ccc3ccccc3n2)c1 | · | · | · | · | i | ·
CCOC(=O)N1CCC(NS(=O)(=O)c2cc(C(=O)OC)n(C)c2)CC1 | -2.1 | i | i | i | i | 1.32
CC(C)(C)n1nnnc1C(c1ccncc1)N(Cc1ccccc1)Cc1ccco1 (stereo not drawn) | 8.4 | i | i | i | i | -1.52
COc1ccccc1C(=O)N/C(=C\c1cn(S(=O)(=O)N(C)C)c2ccccc12)C(=O)N1CCOCC1 | -5.6 | i | i | i | i | 0.05
CCc1ccc(NC(=O)CNC(=O)[C@@H]2Cc3ccccc3CN2C(=O)OC(C)(C)C)cc1 | -17.9 | i | i | i | i | 0.8
Cc1cc(NCCCN2CCOCC2)n2ncc(-c3ccc(Cl)cc3)c2n1 | 3.0 | i | i | i | i | 0.43
O=C(OCc1ccccc1Cl)C1CC(=O)N(Cc2ccco2)C1 (stereo not drawn) | · | i | i | i | i | 0.66
O=C(CN1CCN(S(=O)(=O)c2ccccc2)CC1)NC(=O)NCc1ccccc1 | -1.7 | i | i | i | -10.5* | -1.8
CC(C)Oc1cc(NC(=O)CS(=O)CC(=O)N(C)C)c(Cl)cc1Cl (stereo not drawn) | -2.0 | i | i | i | i | 0.02
CC(C)(C)C1CCC(=O)N(CCOc2ccccc2)CC1 (stereo not drawn) | 0.2 | i | i | i | i | -5.63*
CCC1=C(OC(=O)N(CC)CC)N2C(=O)OC(=NCCOC)[C@]2(Cc2ccccc2)[C@H]2C1=CC[C@H]1C(=O)N(CC(=O)OC)C(=O)[C@H]12 | · | 25* | i | i | i | 1.68
Oc1ccc(/C=N/Nc2nn3cnnc3c3ccccc23)cc1 | -0.2 | i | i | i | i | -1.17
COc1ccc(Cn2ccnc2SCC(=O)Nc2ccccc2OC)cc1 | 12.5 | i | i | i | i | -4.53*
CC(NC(=O)c1ccc(OC2CCN(S(=O)(=O)N(C)C)CC2)cc1)C1CC1 (stereo not drawn) | -0.8 | i | i | i | i | 0.17
O=C(O)CC(C(=O)O)N1C(=O)/C(=C/c2ccc(-c3nc4ccccc4s3)o2)SC1=S (stereo not drawn) | -0.5 | i | i | i | -7.75* | -2.78
COc1ccc(N2C3=C(CC4=C2CC(C)(C)CC4=O)C(=O)CC(C)(C)C3)cc1 | -3.9 | i | i | i | i | -5.13*
Cc1cccc(NC(=O)COc2cccc3c2CCN(Cc2ccccc2)C3=O)c1C | -3.6 | i | i | i | -6.46* | 0.78
CCc1ccc2nc(N=C(N)N)nc(C)c2c1 | -15.6 | i | i | i | i | -6.09*
CCOC(=O)c1ccccc1NC(=O)CSc1nc2[nH]ncc2c(=O)[nH]1 | · | i | i | i | i | -1.24
Cc1ccc(S(=O)(=O)N2CCOCC2)cc1C(=O)OCCOc1cccc(Cl)c1 | · | i | i | i | i | -0.25
COc1ccc(NC(=O)CN2CCN(c3ccc(F)cc3)CC2)cc1Cl | -9.2 | i | i | i | -11.2* | -0.79
Cc1ccc(C(=O)NCC(=O)OC(C)C(=O)Nc2ccc(N3CCOCC3)cc2)s1 (stereo not drawn) | 0.8 | i | i | i | i | -0.42
N#C/C(=C\c1ccc(O)c(O)c1)C(=O)Nc1ccccc1 | · | i | i | i | -5.2* | ·
COCCSc1nc2sc3c(c2c(=O)n1-c1ccccc1)CCN(C)C3 | -7.9 | i | i | 7.54* | i | 0.73
O=C(Cn1nnc(-c2ccccc2Cl)n1)N1CCN(S(=O)(=O)c2ccc(Cl)cc2)CC1 | 16.3* | i | i | i | i | -0.94
SMILES | GPR7 antagonist | TMEM16A inh | CHT block | CHT PAM | TMEM16A act | Kir21 block
O=C(NC(NNc1ccc([N+](=O)[O-])cc1)(C(F)(F)F)C(F)(F)F)c1ccc(F)cc1 | -4.5 | 100* | i | i | i | -0.87
O=C(NCC1CCCO1)C1CCN(C2CCN(C(=O)CC3CCCC3)CC2)CC1 (stereo not drawn) | -9.7 | i | i | i | -6.61* | 0.76
Cc1cc(OCC(O)CNC(C)c2ccccc2)ccc1C(C)C (stereo not drawn) | 11.9 | i | i | i | i | -10.1*
Cn1c(-c2ccccc2)cnc1SCC(=O)N1CCCc2ccccc21 | -1.1 | i | i | i | i | -7.46*
COc1cc(C(=O)Nc2ccc(S(=O)(=O)N3CCOCC3)cc2)c([N+](=O)[O-])cc1OC | -1.9 | i | i | i | i | 0.9
COc1ccc(-c2noc(COc3ccc(C)c(C)c3)n2)cc1OC | -10.3 | i | i | i | i | -0.72
Cn1c(=O)n(CCOc2ccc(Cl)cc2Cl)c2ccccc21 | 6.3 | i | i | i | i | -0.59
O=C(COC(=O)c1ccccn1)Nc1ccc(S(=O)(=O)N2CCOCC2)cc1 | 12.4 | 25* | i | i | i | 1.83
O=C(COC(=O)CC(c1ccccc1)c1ccccc1)NCc1ccccc1 | -2.7 | i | i | i | i | -5.81*
COc1ccc(C2(c3ccc(OC)cc3)NC(=O)N(CC(=O)Nc3ccccc3)C2=O)cc1 | 2.3 | i | i | i | i | -0.02
CC(=O)Nc1ccc(S(=O)(=O)NCc2nc(-c3ccc(C)cc3)no2)cc1 | -16.2 | i | i | i | i | -1.4
CNS(=O)(=O)c1cccc(C(=O)OCc2cc(=O)oc3c(C)c(O)ccc23)c1 | 11.6 | 100* | -6.33* | i | i | -0.31
O=C(Nc1ccc2c(c1)OCO2)NC1CCN(Cc2ccccc2)CC1 | 8.1 | i | i | i | i | -1.32
C/C(=N\O)C(=O)NCCN(C)C | 1.1 | i | i | i | i | -1.29
COc1ccccc1CC(=O)Nc1ccc([N+](=O)[O-])cc1O | 29.3* | i | i | i | i | 0.03
N#CC1=C(N)Oc2cc(N)ccc2C1c1ccc(F)cc1 (stereo not drawn) | -3.7 | i | i | i | i | 2.31
CC(C)NCCCOc1ccc(Cl)cc1Br | 4.5 | i | i | i | i | -1.28
CN(C(=O)c1cccc(COc2ccc(Cl)cc2Cl)c1)c1ccccc1 | -4.6 | 25* | i | i | i | -5.98*
CC(C)(c1ccccc1)c1ccc(OCCCN2CCNCC2)cc1 | -1.4 | i | i | i | i | -5.77*
CCCCC(C(=O)OCC)C(N)Cc1ccc(F)cc1 (stereo not drawn) | 14.6 | i | i | i | i | -4.68*
Nc1nc2ccccc2n1CCOc1ccccc1Cl | 16.9 | i | -13.9* | i | i | 0.88
O=C(Nc1ccc2oc(-c3ccccc3)nc2c1)c1ccc2c(c1)OCCO2 | -2.0 | 25* | i | i | i | -0.91
COc1ccc(C(=O)C2CCCN(Cc3ccc4nonc4c3)C2)c(OC)c1 (stereo not drawn) | -5.4 | i | i | i | i | -5.19*
CCOc1ccccc1C(=O)OCC(=O)Nc1cc(S(=O)(=O)N2CCOCC2)ccc1C | · | · | · | · | -42* | ·
Cn1c(CSCc2ccc(F)cc2)nnc1SCC(=O)Nc1cccc(C(=O)O)c1 | -3.2 | i | i | i | i | -1.27
CC1C/C(=N/NC(=O)c2cccc(F)c2)c2ccc(O)cc2C1 (stereo not drawn) | 2.2 | i | i | i | i | 1.44
Nc1nc(-c2ccccn2)nc(N)c1Cc1ccc(Cl)cc1Cl | -16.9 | i | i | i | i | 0.41
Cc1cc(=O)c(C(=O)Nc2cccc(N3CCCC3=O)c2)nn1-c1ccccc1F | · | · | · | · | -46.2* | ·
